Reference: PubChem BioAssay
Activity calls are given as the source filed them.

Columns and labels:
[1] = small molecules captured by biotinylated probe aFSTL3 – biochemical, small-molecule microarray, fluorescence 635/667, stem cell growth factor project, primary screen (AID 1064); settings: higher = more signal;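 also: measures binding of the biotinylated anti-FSTL3 antibody to printed compounds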
[2] = binders from COS7 lysate, DM2A8 probe, primary screen, torsin A project, cell lysate, small-molecule microarray, fluorescence 635/667 (AID 1065); settings: higher = more signal, COS7 lysate expressing mutant human TOR1A
[3] = small molecules captured by biotinylated probe aFGF2 – biochemical, small-molecule microarray, fluorescence 635/667, stem cell growth factor project, primary screen (AID 1067); settings: higher = more signal;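 also: measures binding of biotinylated aFGF2 protein to printed compounds on slides; z-score merges feature fluorescence and signal-to-noise across triplicate slides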
[4] = small molecules captured by biotinylated probe aFGF10 – biochemical, small-molecule microarray, fluorescence 635/667, stem cell growth factor project, primary screen (AID 1071); settings: higher = more signal;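 also: score merges 667 nm spot intensity and signal to noise from triplicate slides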
[5] = biological target: Neurogenic locus notch homolog protein 2 (Homo sapiens) (UniProt Q04721); assay: small molecules binding Notch2 protein – biochemical, small-molecule microarray, 635 nm fluorescence, stem cell growth factors, primary screen (AID 1073); settings: higher = more signal
[6] = biological target: Pro-neuregulin-1, membrane-bound isoform (Homo sapiens) (UniProt Q02297); assay: small molecules binding neuregulin-1 protein – biochemical, small-molecule microarray, fluorescence 635/667, psychiatric disease protein project, primary screen (AID 1075); settings: NRG1 binding, 635 nm fluorescence, higher = more signal;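 also: score combines 667 nm spot fluorescence with signal to noise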
Pro-neuregulin-1, membrane-bound isoform (Homo sapiens), sequence (Q02297 whole entry, looked up, the tested form may be a part, canonical isoform): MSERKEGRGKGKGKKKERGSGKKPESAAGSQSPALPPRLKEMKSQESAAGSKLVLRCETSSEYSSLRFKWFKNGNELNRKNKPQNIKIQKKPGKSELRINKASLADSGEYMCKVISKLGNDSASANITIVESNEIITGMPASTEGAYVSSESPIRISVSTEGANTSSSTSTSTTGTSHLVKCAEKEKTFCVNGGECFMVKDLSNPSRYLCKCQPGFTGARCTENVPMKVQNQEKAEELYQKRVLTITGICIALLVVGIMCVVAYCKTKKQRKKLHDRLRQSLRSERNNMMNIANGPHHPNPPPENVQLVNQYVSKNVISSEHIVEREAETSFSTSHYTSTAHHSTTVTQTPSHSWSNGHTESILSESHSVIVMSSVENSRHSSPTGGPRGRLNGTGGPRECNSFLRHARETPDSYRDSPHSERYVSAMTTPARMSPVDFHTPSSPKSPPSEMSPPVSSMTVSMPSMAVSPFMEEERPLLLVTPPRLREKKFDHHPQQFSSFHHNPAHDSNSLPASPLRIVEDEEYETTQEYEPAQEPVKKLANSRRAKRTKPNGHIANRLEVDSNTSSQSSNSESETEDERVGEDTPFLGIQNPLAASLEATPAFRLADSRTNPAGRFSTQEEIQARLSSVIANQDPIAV

[7] = system: Neuregulin-1 EGF-like domain; assay: small molecules binding NRG1 EGF domain – biochemical, small-molecule microarray, 635 nm fluorescence, primary screen (AID 1081); settings: higher = more signal;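 also: binding of the protein to compounds printed on small-molecule microarray slides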
[8] = FRG1 expression reporter modulators in myotubes – cell-based, C2C12 myotubes, firefly/Renilla luciferase, luminescence, FRG1 inhibition for FSHD, primary screen (AID 1084); settings: FRG1 promoter luciferase, higher = more signal, called active from +8 up or from −8 down
[9] = small molecules captured by biotinylated probe aFST – biochemical, small-molecule microarray, fluorescence 635/667, stem cell growth factor project, primary screen (AID 1086); settings: higher = more signal;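 also: score merges 667 nm fluorescence with signal-to-noise of each printed compound spot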
[10] = binders of probe aHhip on microarray, primary screen, stem cell growth factor project, biochemical, small-molecule microarray, fluorescence 635/667 (AID 1087); settings: higher = more signal;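 also: score merges spot fluorescence at 667nm with spot signal to noise ratio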
[11] = system: PRMT1 (protein arginine N-methyltransferase 1); assay: small molecules binding arginine methyltransferase PRMT1 – biochemical, small-molecule microarray, 635 nm fluorescence, primary screen (AID 1088); settings: higher = more signal;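 also: binding of Prmt1 protein to compounds spotted on small-molecule microarray slides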
[12] = growth effects on S. cerevisiae YJM789 – YJM789 clinical isolate, OD600, 24 h, basal, primary screen (AID 1089); settings: higher = more signal, called active from +8 up or from −8 down;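 also: growth of clinical yeast isolate S. cerevisiae YJM 789 seeded 1000 cells per well; test concentration not given here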
[13] = S. pombe growth modifiers, basal conditions – strain 972, OD600, 24 h, no modulator, primary screen (AID 1090);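 also: basal condition with compound alone and no growth modifier present; test concentration not given here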; settings: S. pombe 972 growth, higher = more signal, called active from +8 up or from −8 down
[14] = budding yeast growth modifiers under rapamycin – strain BY4716, OD600, 96 h, primary screen (AID 1091); also: test concentration not given here; settings: S. cerevisiae BY4716 + rapamycin, higher = more signal, called active from +8 up or from −8 down
[15] = biological target: Torsin-1A-interacting protein 2 (Homo sapiens) (UniProt Q8NFQ8); assay: small molecules binding lysate-expressed LULL1 – cell lysate, human LULL1 lysate, 635/667 nm fluorescence, primary screen (AID 1092); settings: small-molecule microarray, hLULL1 lysate binding, 635 nm fluorescence; higher = more signal;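 also: probe is lysate of COS7 cells overexpressing human LULL1; score merges per-feature 667 nm fluorescence with signal-to-noise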
Torsin-1A-interacting protein 2 (Homo sapiens), sequence (Q8NFQ8 whole entry, looked up): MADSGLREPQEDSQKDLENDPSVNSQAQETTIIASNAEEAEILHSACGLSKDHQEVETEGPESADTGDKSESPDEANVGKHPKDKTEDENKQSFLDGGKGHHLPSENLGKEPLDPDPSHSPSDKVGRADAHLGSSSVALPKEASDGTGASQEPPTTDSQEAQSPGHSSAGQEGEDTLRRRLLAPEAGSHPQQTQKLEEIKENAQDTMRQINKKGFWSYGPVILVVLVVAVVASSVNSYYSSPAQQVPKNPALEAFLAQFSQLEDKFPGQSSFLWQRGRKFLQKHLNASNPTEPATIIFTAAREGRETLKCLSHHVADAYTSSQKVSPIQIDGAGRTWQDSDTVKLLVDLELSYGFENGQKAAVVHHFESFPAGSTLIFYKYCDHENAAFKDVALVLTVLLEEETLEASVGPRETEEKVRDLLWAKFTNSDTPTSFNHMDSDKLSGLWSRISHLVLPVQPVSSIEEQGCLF

[16] = optical density change of DRC41 E. coli – strain DRC41, OD650, 24 h, E. coli filamentation project, primary screen (AID 1093);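 also: MC1000 strain lacking acrAB efflux and sulA so SOS filamentation is blocked; test concentration not given here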; settings: E. coli DRC41 growth, higher = more signal, called active from +8 up or from −8 down
[17] = probe aLefty2 binding to arrayed compounds – biochemical, biotinylated probe, 635/667 nm fluorescence, primary screen (AID 1094); settings: small-molecule microarray, higher = more signal;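 also: score merges spot fluorescence near 667 nm with spot signal-to-noise ratio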
[18] = system: Noggin (protein binding on small-molecule microarray); assay: small molecules binding Noggin protein – biochemical, 635/667 nm fluorescence, primary screen (AID 1095); settings: 635 nm fluorescence, higher = more signal;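 also: score merges 667 nm feature fluorescence with signal to noise over triplicate slides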
[19] = biological target: Neurogenic locus notch homolog protein 3 (Homo sapiens) (UniProt Q9UM47); assay: small molecules binding NOTCH3 protein – biochemical, 635/667 nm fluorescence, primary screen (AID 1096); settings: small-molecule microarray, 635 nm fluorescence, higher = more signal
Neurogenic locus notch homolog protein 3 (Homo sapiens), sequence (Q9UM47 whole entry, looked up): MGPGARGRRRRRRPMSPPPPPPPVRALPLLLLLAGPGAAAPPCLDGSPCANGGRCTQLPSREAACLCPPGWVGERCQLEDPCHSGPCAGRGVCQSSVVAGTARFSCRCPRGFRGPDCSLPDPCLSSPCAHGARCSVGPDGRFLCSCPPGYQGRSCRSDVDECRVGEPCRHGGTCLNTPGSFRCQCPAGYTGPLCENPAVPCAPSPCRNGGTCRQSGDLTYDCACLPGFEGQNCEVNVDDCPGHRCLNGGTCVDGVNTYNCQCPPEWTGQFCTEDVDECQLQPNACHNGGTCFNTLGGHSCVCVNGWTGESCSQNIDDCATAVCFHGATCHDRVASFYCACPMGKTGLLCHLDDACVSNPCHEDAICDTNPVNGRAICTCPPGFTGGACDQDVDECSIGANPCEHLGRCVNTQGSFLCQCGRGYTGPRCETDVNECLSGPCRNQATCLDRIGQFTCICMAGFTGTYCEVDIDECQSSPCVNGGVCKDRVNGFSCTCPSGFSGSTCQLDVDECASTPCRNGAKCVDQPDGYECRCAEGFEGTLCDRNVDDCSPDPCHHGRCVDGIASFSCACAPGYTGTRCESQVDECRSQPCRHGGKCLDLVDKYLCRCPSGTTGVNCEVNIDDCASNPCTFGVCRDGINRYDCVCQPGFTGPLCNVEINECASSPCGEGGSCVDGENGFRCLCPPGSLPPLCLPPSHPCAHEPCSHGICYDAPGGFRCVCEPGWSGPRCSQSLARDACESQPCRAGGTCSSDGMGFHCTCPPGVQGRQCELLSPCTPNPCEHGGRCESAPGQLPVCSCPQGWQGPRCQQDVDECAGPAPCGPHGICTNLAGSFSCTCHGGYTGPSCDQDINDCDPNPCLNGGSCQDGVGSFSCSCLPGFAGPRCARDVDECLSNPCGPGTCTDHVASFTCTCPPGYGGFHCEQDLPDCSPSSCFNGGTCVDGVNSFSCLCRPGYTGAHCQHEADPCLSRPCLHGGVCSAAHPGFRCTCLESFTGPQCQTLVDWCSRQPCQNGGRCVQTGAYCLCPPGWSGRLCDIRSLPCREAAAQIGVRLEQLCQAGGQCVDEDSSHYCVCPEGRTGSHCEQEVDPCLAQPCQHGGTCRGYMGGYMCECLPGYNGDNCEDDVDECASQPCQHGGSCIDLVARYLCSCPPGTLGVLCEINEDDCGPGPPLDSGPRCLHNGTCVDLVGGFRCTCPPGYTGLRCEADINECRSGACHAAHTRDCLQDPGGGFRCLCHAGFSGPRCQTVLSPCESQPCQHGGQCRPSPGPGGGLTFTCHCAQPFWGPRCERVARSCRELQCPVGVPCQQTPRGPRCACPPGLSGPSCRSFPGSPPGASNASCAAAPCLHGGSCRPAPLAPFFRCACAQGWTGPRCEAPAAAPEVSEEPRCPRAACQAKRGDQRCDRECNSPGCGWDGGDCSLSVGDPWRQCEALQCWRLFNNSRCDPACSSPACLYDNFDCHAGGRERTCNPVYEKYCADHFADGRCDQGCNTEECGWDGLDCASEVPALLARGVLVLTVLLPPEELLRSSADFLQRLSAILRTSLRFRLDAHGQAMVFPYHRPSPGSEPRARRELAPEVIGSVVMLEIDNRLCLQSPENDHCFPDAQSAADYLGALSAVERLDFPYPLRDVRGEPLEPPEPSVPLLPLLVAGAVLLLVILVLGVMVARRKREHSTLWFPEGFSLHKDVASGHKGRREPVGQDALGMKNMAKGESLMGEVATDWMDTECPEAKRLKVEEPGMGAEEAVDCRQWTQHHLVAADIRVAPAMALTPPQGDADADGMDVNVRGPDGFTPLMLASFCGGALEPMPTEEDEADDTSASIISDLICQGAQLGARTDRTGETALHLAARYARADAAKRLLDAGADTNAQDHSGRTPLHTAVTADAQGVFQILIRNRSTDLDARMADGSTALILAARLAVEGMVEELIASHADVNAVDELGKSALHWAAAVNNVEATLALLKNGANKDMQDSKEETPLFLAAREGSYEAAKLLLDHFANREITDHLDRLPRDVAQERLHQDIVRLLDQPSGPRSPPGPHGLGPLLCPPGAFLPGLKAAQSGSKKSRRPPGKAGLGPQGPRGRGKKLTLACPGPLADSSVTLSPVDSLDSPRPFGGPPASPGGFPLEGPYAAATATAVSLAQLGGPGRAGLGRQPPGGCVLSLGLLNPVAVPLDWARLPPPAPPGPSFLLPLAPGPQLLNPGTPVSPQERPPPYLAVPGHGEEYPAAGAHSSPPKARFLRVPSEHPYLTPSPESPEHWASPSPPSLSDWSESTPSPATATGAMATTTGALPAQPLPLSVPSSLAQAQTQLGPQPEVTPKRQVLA

[20] = probe aEGFR binding to arrayed compounds – biochemical, biotinylated probe, 635/667 nm fluorescence, primary screen (AID 1097); settings: small-molecule microarray, higher = more signal;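 also: probe is a biotinylated anti-EGFR antibody binding compounds printed on slides; score combines fluorescence near 667 nm and signal to noise of each spot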

SMILES	composite z-score [1]	composite z-score [2]	composite z-score [3]	composite z-score [4]	composite z-score [5]	composite z-score [6]	composite z-score [7]	z-score [8]	composite z-score [9]	composite z-score [10]	composite z-score [11]	z-score [12]	z-score [13]	z-score [14]	composite z-score [15]	z-score [16]	composite z-score [17]	composite z-score [18]	composite z-score [19]	composite z-score [20]
[N-]=[N+]=NCc1ccccc1[C@H]1OC(c2ccc(OCCCO)cc2)=N[C@@]1(Cc1ccccc1N=[N+]=[N-])C(=O)N1CCCCC1	0.398	0.221	0.141	0.263	1.32	1.32	1.04	-1.6 (inactive)	1.41	-0.199	1.53	0.401 (inactive)	0.763 (inactive)	2.23 (inactive)	3.44	0.203 (inactive)	0.352	0.667	1.12	0.23
CCOC(=O)C[C@H]1[C@H](OC(=O)c2cc3ccccc3oc2=O)[C@@H](NC(=O)c2ccc3ccccc3n2)c2cc(OCCCO)ccc2N1C(=O)c1ccc2ccccc2n1	1.37	0.14	-0.0342	0.936	0.114	-0.0114	1.06	-0.21 (inactive)	0.787	0.177	0.295	-0.157 (inactive)	0.291 (inactive)	-0.273 (inactive)	0.648	1.5 (inactive)	-0.0773	1.03	1.12	0.183
[N-]=[N+]=NCc1ccccc1[C@H]1OC(c2ccc(OCCCO)cc2)=N[C@@]1(Cc1ccccc1N=[N+]=[N-])C(=O)NCCN1CCOCC1	0.0233	0.0401	0.14	0.981	1.61	1.49	1.1	0.342 (inactive)	1.21	0.113	1.54	0.0051 (inactive)	-13.9 (active)	0.355 (inactive)	3.43	0.72 (inactive)	0.328	0.476	1.02	-0.0205
CC[C@@H]1[C@@H]2C3C(=O)N(CC)C(=O)C3CC(=O)[C@@H]2[C@H](c2ccc(C)cc2)N1S(=O)(=O)c1ccc(C)cc1 (stereo not given in full)	-0.38	0.0428	0.161	0.383	1.56	1.37	1.1	-1.04 (inactive)	0.635	-0.19	1.29	-2.69 (inactive)	0.321 (inactive)	0.336 (inactive)	3.3	0.957 (inactive)	-0.128	0.381	0.919	-0.0371
COc1cc(C(O)C2C=CC3C(=O)N(C)C(=O)C3N2NC(=O)OC(C)(C)C)cc(OC)c1OC (stereo not given)	0.425	-0.27	0.265	0.469	1.38	2.13	1.38	-0.167 (inactive)	0.935	0.122	1.09	0.61 (inactive)	2 (inactive)	1.15 (inactive)	3.16	-1.34 (inactive)	0.604	-0.23	0.697	0.561
